The values that follow come from PubChem BioAssay (Tox21).

Records with an inconclusive call do not appear. A number with no mark means an inactive call. Calls of active or inactive are those of the source. Unless noted, calls follow the shape of the dose curve; as a rule, active = well fitted curve in the direction sought with a large enough effect in the repeat runs; inconclusive = weak or mixed curves; inactive = no such curve, though single readings can be large; an effect the other way counts as inactive or inconclusive.

Assay [1] can be described thus: qHTS assay to identify small molecule antagonists of the estrogen related receptor (ERR) signaling pathway from Tox21 library - cell viability counter screen (AID 1224834). Also: nearly all actives have a fitted effect of over 30% in size. The gist of the method:
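Cytotoxicity of test substances is gauged in the same ERR cells used for the antagonist screen, after 17.5 h of compound treatment at 37 C, by CellTiter-Fluor fluorescence measured after 30 min.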
(In qHTS, concentration-response curves come from the screen itself.)

For assay [2], the target named is Luciferin 4-monooxygenase (Photinus pyralis) (UniProt P08659). The experiment in a line: qHTS assay to identify small molecule inhibitors of firefly luciferase (AID 1224835). Also: nearly all actives have a fitted effect of over 25% in size. Also: potency is read from the fitted curve at half-maximal effect. As to activity change, negative = inhibition: series mostly up to about 120 µM. In a few lines: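 Inhibition of purified Photinus luciferase is measured by luminescence. Substrate levels (D-luciferin, ATP) sit at their KM values. Each compound is tested in a concentration series.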
Luciferin 4-monooxygenase (Photinus pyralis), sequence (P08659 whole entry, looked up): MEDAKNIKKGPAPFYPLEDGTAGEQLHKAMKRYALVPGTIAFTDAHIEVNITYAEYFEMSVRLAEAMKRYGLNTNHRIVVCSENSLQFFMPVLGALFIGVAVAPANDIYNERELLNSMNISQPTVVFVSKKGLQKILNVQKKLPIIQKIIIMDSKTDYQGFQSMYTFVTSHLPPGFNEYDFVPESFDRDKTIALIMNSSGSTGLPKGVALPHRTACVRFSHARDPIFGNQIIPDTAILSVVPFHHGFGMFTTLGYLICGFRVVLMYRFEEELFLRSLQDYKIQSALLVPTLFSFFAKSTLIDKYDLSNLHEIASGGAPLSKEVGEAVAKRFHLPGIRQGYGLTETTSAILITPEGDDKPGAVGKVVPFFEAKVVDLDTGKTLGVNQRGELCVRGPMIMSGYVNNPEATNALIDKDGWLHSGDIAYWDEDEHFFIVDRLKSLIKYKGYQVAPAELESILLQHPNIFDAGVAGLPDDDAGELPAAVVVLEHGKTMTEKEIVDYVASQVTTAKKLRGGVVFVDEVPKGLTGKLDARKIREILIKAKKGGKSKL

The nature of assay [3]: qHTS assay to identify small molecule agonists of the constitutive androstane receptor (CAR) signaling pathway - cell viability counter screen (AID 1224836). Also: series mostly up to about 92 µM; nearly all actives have a fitted effect of over 45% in size. In a few lines: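 Using CellTiter-Fluor, viability of HepG2 cells harbouring hCAR and CYP2B6-2.2kb was measured following 23 h incubation with a 15-concentration compound series plus PK11195 (0.75 uM final).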
Assay [4] in a line: qHTS assay to identify small molecule antagonists of the constitutive androstane receptor (CAR) signaling pathway - cell viability counter screen (AID 1224837). Also: series mostly up to about 92 µM; nearly all actives have a fitted effect of over 45% in size. In a few lines:
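Multiplexed cytotoxicity read-out for the CAR antagonist screen: double-stable HepG2-CYP2B6-hCAR cells co-treated with 50 nM CITCO (final) and compound over 15 concentrations, incubated 23 hr, then assessed by CellTiter-Fluor fluorescence.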

The target of assay [5] is Nuclear receptor subfamily 1 group I member 3 (Homo sapiens) (UniProt Q14994). The experiment in a line: qHTS assay to identify small molecule antagonists of the constitutive androstane receptor (CAR) signaling pathway (AID 1224838). Also: nearly all actives have a fitted effect of over 40% in size. In a few lines:
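Compounds were titrated across 15 concentrations onto HepG2 cells double-stably expressing hCAR and a CYP2B6-2.2kb reporter, together with 50 nM CITCO (final). After 24 h at 37 C, luciferase activity was measured by luminescence.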

Assay [6] has the same target. The experiment in a line: qHTS assay to identify small molecule agonists of the constitutive androstane receptor (CAR) signaling pathway (AID 1224839). Also: nearly all actives have a fitted effect of over 15% in size. Also: potency is read from the fitted curve at half-maximal effect.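 As to activation: HepG2 cells stably carrying human CAR and a CYP2B6 luciferase reporter; series mostly up to about 92 µM.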 In a few lines: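 Double-stable HepG2 cells (hCAR, CYP2B6-2.2kb) seeded 4 h before compound addition. Exposure 24 h with 0.75 uM PK11195 final. Luciferase detected by ONE-Glo.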
Assay [7] can be described thus: qHTS assay to identify small molecule antagonists of the estrogen related receptor signaling pathway with the pleiotropic PPARgamma coactivator (PGC) from Tox21 10K library - cell viability counter screen (AID 1224840; active = well fitted cell-killing curve with a large enough effect in the repeat runs, not every such curve was filed as active; also: nearly all actives have a fitted effect of over 40% in size). The gist of the method:
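Step one, plate 2,000 PGC/ERR cells per well; step two, incubate 6 h at 37 C/5% CO2; step three, pin-transfer compounds; step four, incubate 17.5 h; step five, add CellTiter-Fluor and read fluorescence after 30 min.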

Assay [8] can be described thus: qHTS assay to identify small molecule agonists of the estrogen related receptor signaling pathway with the pleiotropic PPARgamma coactivator (PGC) (AID 1224823). An excerpt: National Center for Advancing Translational Sciences [NCATS]
NIH Chemical Genomics Center [NCGC]
U.S. Environmental Protection Agency [EPA]
National Institutes of Environmental Health Sciences [NIEHS]
National Toxicology Program [NTP]
Estrogen related receptors (ERRs), the first orphan nuclear receptors discovered, play an important role in the control of cellular energy metabolism. ERRs are required for high-energy production in response to the environmental challenges. The pleiotropic PPARgamma coactivator (PGC) is a major partner of ERR and a key regulator in energy homeostasis. Together they have been implicated in the etiology of metabolic disorders such as Type 2 diabetes and metabolic syndrome. ERR-alpha was also identified as an adverse marker for breast cancer progression; ERR-alpha-positive tumors have a poor prognosis. To screen and to identify environmental compounds that perturb the PGC/ERR signaling pathways could provide valuable information for potential therapeutic or preventive measures in the treatment of metabolic disease. For identifying PGC/ERR agonists, PGC/ERR cell line (provided by NTP) has been used to screen LOPAC library.
The PGC/ERR cells were dispensed at 2,000 cells/5 ul/well in 1536-well white plates using a Multidrop dispenser. After the assay plates were incubated at a 37 C/5% CO2 incubator for 6 hours, 23 nL of compounds dissolved in DMSO, positive and negative controls or DMSO only was transferred to the assay plate by a pin tool. The plates were incubated at 37 C for 18 hours. 4 ul/well of One-Glo reagent was added into the assay plates using a Flying Reagent Dispenser. After 30 min incubation at room temperature, the luminescence intensity in the plates was measured using a ViewLux plate reader.

Assay [9] can be described thus: qHTS assay to identify small molecule antagonists of the estrogen related receptor signaling pathway with the pleiotropic PPARgamma coactivator (PGC) from Tox21 10K library (AID 1224841; call rule not given here; also: series mostly up to about 92 µM; actives are mostly falling curves and most rising ones were filed inactive; nearly all actives have a fitted effect of over 50% in size). In a few lines: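 Antagonism in this quantitative HTS is taken from loss of luciferase signal in PGC/ERR cells. Cells (2,000/well) are treated with compounds in DMSO after a 6 h settling period and read by One-Glo luminescence after 18 h.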

Assay [10] in a line: qHTS assay to identify small molecule agonists of the estrogen related receptor signaling pathway with the pleiotropic PPARgamma coactivator (PGC) from Tox21 10K library (AID 1224842). Also: nearly all actives have a fitted effect of over 15% in size. In a few lines:
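Luminescence from One-Glo (30 min, room temperature) measured after PGC/ERR cells had 18 h at 37 C with pinned compound (23 nL in DMSO). Cells had been seeded at 2,000 per well and pre-incubated 6 h.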
% is scaled to controls: 0 for no effect and ±100 for the full control effect.

Nuclear receptor subfamily 1 group I member 3 (Homo sapiens), sequence (Q14994 whole entry, looked up): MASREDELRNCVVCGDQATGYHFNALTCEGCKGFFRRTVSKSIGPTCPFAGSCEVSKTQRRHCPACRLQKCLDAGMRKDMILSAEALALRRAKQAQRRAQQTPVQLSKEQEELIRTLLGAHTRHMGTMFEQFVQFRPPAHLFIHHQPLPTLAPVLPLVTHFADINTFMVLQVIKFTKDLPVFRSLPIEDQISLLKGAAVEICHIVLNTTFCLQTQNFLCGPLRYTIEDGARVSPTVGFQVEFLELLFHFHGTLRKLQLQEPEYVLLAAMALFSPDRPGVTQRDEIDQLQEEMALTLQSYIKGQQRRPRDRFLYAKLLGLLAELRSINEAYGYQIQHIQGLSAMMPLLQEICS

As for `CCN1CCCC1CNC(=O)C(O)(c1ccccc1)c1ccccc1` (stereo unspecified), the Potency result in assay [1], in [2], in assay [3], in assay [4], in assay [5] and in [6] was “inactive” throughout. In addition, in [7], the Potency entry was “inactive”.
Turning to `Cc1cc(OC(=O)N(C)C)nn1C(=O)N(C)C`, the Potency entry in assay [1], in assay [2], in assay [3], in [4], in [5] and in assay [6] was “inactive” throughout. Further, the Potency result in [7] was “inactive”.
As for `CCN[C@@H](C)Cc1cccc(C(F)(F)F)c1`, the Potency result in assay [1], in [2], in [3], in [4], in assay [5] and in [6] was “inactive” each time. The Potency result in assay [7] is “inactive”.
`CC[C@@H](CO)NC(=O)[C@@H]1C=C2c3cccc4[nH]cc(c34)C[C@H]2N(C)C1`: the molecule was called inactive in assay [8]. For the same molecule, the Potency entry in [1], in assay [2], in [3], in assay [4], in assay [7] and in assay [9] was “inactive” throughout. Further, the Potency result in [10] is “inactive”.
Take `CCOP(=S)(OCC)Oc1ccc(Cl)cc1Cl`: the Potency entry in assay [1], in assay [2], in assay [3], in [4], in assay [5] and in assay [7] was “inactive” throughout. Besides, the Potency in assay [6] was 27.3 µM (active).
Consider `CNC(=O)NC(O)C(Cl)(Cl)Cl` (stereo unspecified), for which the Potency result in [1], in assay [2], in [3], in [4], in assay [5] and in [6] was “inactive” in each case. Moreover, in [7], the Potency result was “inactive”.
For the molecule `Cc1ccc(S(=O)(=O)N[C@@H](CCCCN)C(=O)CCl)cc1`, the molecule was classed as inactive in assay [8]. In addition, the Potency entry in [1], in [2], in assay [3], in assay [5], in [6] and in assay [7] was “inactive” each time. Moreover, the Potency result in assay [9] and in assay [10] was “inactive” in each case.
Take `CCNP(=S)(OC)O/C(C)=C/C(=O)OC(C)C` (stereo unspecified): the Potency entry in assay [1], in assay [2], in assay [3], in assay [4], in assay [5] and in [7] was “inactive” throughout. Moreover, the Potency in assay [6] is 27.3 µM (active).
Consider `CCCN1CCC[C@@H]2Cc3nc(N)ncc3C[C@H]21`, for which the call in assay [8] was inactive. For the same molecule, the Potency result in assay [1], in assay [2], in assay [3], in assay [4], in [5] and in [6] was “inactive” each time. The Potency entry in assay [7], in [9] and in [10] was “inactive” in each case.
For `CCCN1CCC[C@@H]2Cc3[nH]ncc3C[C@H]21`, in assay [8], the outcome was inactive. Moreover, the Potency entry in assay [1], in [2], in [3], in [4], in assay [5] and in assay [6] was “inactive” throughout. In addition, the Potency result in assay [7], in [9] and in assay [10] was “inactive” throughout.
As to `O=C(Cl)C(Cl)Cl`, the Potency entry in assay [1], in assay [2], in assay [3], in assay [4], in [5] and in assay [6] was “inactive” in each case. Also, the Potency entry in assay [7] is “inactive”.
Regarding `CC[C@@H](CO)NC(=O)[C@@H]1C=C2c3cccc4c3c(cn4C)C[C@H]2N(C)C1`, the outcome in assay [8] was inactive. Further, the Potency entry in assay [1], in [2], in assay [3], in assay [4], in assay [5] and in assay [6] was “inactive” each time. Besides, the Potency result in assay [7], in assay [9] and in assay [10] was “inactive” in each case.
Turning to `COC(=O)c1ccc(CBr)cc1`, the Potency result in [1], in assay [2], in [3], in [4], in [5] and in assay [7] was “inactive” in each case. In assay [6], the Potency was 31 µM (active).
For the molecule `COP(=O)(O)OC`, the Potency entry in assay [1], in assay [2], in assay [3], in assay [4], in [5] and in [6] was “inactive” each time. The Potency entry in [7] was “inactive”.
`NNC(N)=O`: the Potency entry in [1], in assay [2], in [3], in [4], in assay [5] and in assay [6] was “inactive” throughout. Besides, the Potency result in [7] was “inactive”.
`CC(C)(C)C(=O)Cl`: the Potency entry in assay [1], in [2], in assay [3], in assay [4], in assay [5] and in [6] was “inactive” throughout. Besides, the Potency entry in assay [7] was “inactive”.
As to `O=C(O)C(Cl)Br` (stereo unspecified), the Potency result in [1], in assay [2], in assay [3], in assay [4], in [5] and in [6] was “inactive” throughout. Besides, the Potency result in [7] was “inactive”.
As to `CCCCCCCCBr`, the Potency result in assay [1], in [2], in assay [3], in assay [4], in assay [5] and in assay [6] was “inactive” in each case. For the same molecule, the Potency result in assay [7] is “inactive”.
Regarding `NNCc1ccccc1`, the Potency entry in assay [1], in [3], in [4], in [5] and in [7] was “inactive” each time. The Potency in assay [2] is 10.2 µM (active); in [6] it was 62.3 µM (active).
On to `O=c1[nH]oc2c1CCNC2`, for which the molecule was classed as inactive in assay [8]. Besides, the Potency entry in assay [1], in assay [2], in assay [3], in assay [4], in assay [7] and in assay [9] was “inactive” each time. For the same molecule, the Potency result in [10] was “inactive”.
Turning to `O=C1CC(=O)NC(=O)N1`, the Potency entry in assay [1], in [2], in assay [3], in assay [4], in assay [5] and in [6] was “inactive” each time. In addition, the Potency result in assay [7] is “inactive”.
Take `O=C(Cl)CCl`: the Potency result in assay [1], in assay [2], in assay [3], in assay [4], in [5] and in [6] was “inactive” each time. Besides, in [7], the Potency entry is “inactive”.
As to `CC(Cc1ccccc1)NCCCCl` (stereo unspecified), the Potency entry in [1], in assay [2], in [3], in assay [4], in assay [5] and in assay [6] was “inactive” throughout. Besides, in [7], the Potency result was “inactive”.
For `CCCCCCC(=O)CCCCCC/C=C/C[C@@H](O)[C@H](O)[C@@](N)(CO)C(=O)O`, the viability change, negative = cytotoxic in [1] was 6.53% [at 19 µM]; in assay [3] it was 6.33% [at 19 µM]; in assay [7], 12.4% [at 19 µM]. Further, the activity change, negative = inhibition in [2] was -3.87% [at 23.6 µM]. In addition, the activity change, negative = cytotoxicity in assay [4] is -0.0318% [at 19 µM]. In addition, the activity, negative = inhibition in assay [5] was -1.56% [at 19 µM]. Besides, the activation in assay [6] is -1.84% [at 19 µM].
As to `CCCCCCCC(=O)Cl`, the Potency result in assay [1], in assay [2], in assay [3], in assay [4], in assay [5] and in assay [6] was “inactive” throughout. The Potency result in [7] is “inactive”.
Consider `ClCCCCCCCl`, for which the Potency entry in [1], in assay [2], in assay [3], in assay [4], in assay [5] and in [6] was “inactive” each time. The Potency result in assay [7] was “inactive”.
As for `C=CC=O`, the Potency entry in assay [1], in [2], in [3], in assay [4], in assay [5] and in [6] was “inactive” in each case. For the same molecule, in assay [7], the Potency result is “inactive”.
For `ClCCN1CCCC1`, the Potency entry in assay [1], in assay [2], in assay [3], in assay [4], in assay [5] and in assay [6] was “inactive” each time. Moreover, the Potency entry in assay [7] is “inactive”.
`CCc1cc(OC)c(C[C@H](C)N)cc1OC`: the Potency result in [1], in assay [2], in assay [3], in assay [4], in assay [5] and in assay [6] was “inactive” each time. Moreover, the Potency entry in [7] was “inactive”.
